WRN helicase inh-1 – qHTS for Inhibitors of WRN Helicase. Bifunctional 3'-5' exonuclease/ATP-dependent helicase WRN (Homo sapiens), Q14191. WRN helicase unwinding, fluorescent forked duplex, kinetic. Potency, µM (doses to about 114 µM), most hits filed as inhibitors. 360,000 tested, 0.46% active. AID 651768, 2012; further: nearly all actives have a fitted effect of over 55% in size
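Primary qHTS, 1536-well format. 20 nM WRN + compound, 15 min RT; start with 100 nM forked fluorophore/quencher duplex, 2 mM ATP (final); kinetic read ex 525/em 598 nm.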
POLH inh – qHTS for Inhibitors of Polymerase Eta; Potency, µM (highest dose often 114 µM), hits mostly inhibitors; 390,000 tested, 1.2% active; AID 588591, 2011; DNA polymerase eta (Homo sapiens), Q9Y253; recombinant Pol eta, fluorescent DNA replication assay
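Fluorescent replication assay: 50 nM final substrate added after a 15 min room-temperature compound preincubation with 10 nM enzyme. Signal taken at 0 min and again at 10 min.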
FEN1 inh – qHTS Assay for the Inhibitors of Human Flap endonuclease 1 (FEN1). P39748. Recombinant FEN1 flap cleavage, fluorescence, 15 min. Potency, µM (doses to about 114 µM), hits mostly inhibitors. 390,000 tested, 0.35% active. AID 588795, 2011; further: nearly all actives have a fitted effect of over 65% in size
Target sequence (P39748 whole entry, looked up): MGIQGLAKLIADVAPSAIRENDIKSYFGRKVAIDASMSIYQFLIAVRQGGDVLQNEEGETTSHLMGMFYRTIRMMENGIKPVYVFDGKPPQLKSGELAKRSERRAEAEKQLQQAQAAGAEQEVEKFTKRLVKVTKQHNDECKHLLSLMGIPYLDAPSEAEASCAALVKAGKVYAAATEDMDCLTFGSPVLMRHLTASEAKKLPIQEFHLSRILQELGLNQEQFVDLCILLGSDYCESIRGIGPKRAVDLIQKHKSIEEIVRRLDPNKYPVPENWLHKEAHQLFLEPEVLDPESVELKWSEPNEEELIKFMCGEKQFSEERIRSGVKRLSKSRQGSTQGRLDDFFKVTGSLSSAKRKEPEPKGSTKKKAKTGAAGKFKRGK
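Potency values derive from four-parameter Hill fits of normalized qHTS data. The reaction used 10 nM FEN1 preincubated 15 min at room temperature with compound, then 50 nM DNA substrate, read at 0 and 15 min.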
Pol beta inh – qHTS Assay for Inhibitors of DNA Polymerase Beta. Potency, µM (top dose mostly 114 µM), usual class: inhibitors. P06746. Pol beta primer extension/strand displacement, fluorescence kinetic. 340,000 tested, 1.3% active
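Values derive from four-parameter Hill fits of normalized kinetic data: reads at 0 and 10 min following addition of 50 nM substrate to 10 nM Pol beta preincubated 15 min with compound.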
Pol kappa inh – qHTS for Inhibitors of Polymerase Kappa; 400,000 tested, 0.53% active; DNA polymerase kappa (Homo sapiens), Q9UBT6; Potency, µM (titrated, usually from 107 µM), actives largely listed as inhibitors; purified Pol kappa, fluorescent DNA synthesis assay, 10 min
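Kinetic fluorescence screen: compound preincubated 15 min RT with 10 nM enzyme; 50 nM substrate (final) initiates; reads at 0/10 min.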
POLI inh – qHTS for Inhibitors of Polymerase Iota | DNA polymerase iota (Homo sapiens), Q9UNA4 | Pol iota fluorescent replication assay, 10 min | Potency, µM (titrated, usually from 115 µM), actives largely listed as inhibitors | 390,000 tested, 1% active
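Fluorescent replication assay read twice, at 0 min and 10 min after adding 50 nM (final) substrate. Enzyme (10 nM) and compounds were first incubated 15 min at room temperature; enzyme-free buffer wells were negative controls.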
WRN helicase inh-2 – qHTS for Inhibitors of WRN Helicase: Confirmatory Assay for Cherry-picked Compounds. Potency, µM (series often up to 57.1 µM), usual class: inhibitors. WRN helicase DNA unwinding, fluorescence kinetic. 610 tested, 63% active. shares compounds with WRN helicase inh-1; further: nearly all actives have a fitted effect of over 65% in size
TO DNA binding – qHTS for Inhibitors of WRN Helicase: Thiazole Orange DNA Binding Counterscreen; shares compounds with WRN helicase inh-1; thiazole orange DNA binding displacement, fluorescence; Potency, µM (doses to about 57.1 µM), usual class: inhibitors; 610 tested, 10% active;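 further: drop in dye fluorescence marks compound binding to DNA; nearly all actives have a fitted effect of over 60% in size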
BLM counter – qHTS for Inhibitors of WRN Helicase: BLM Helicase Counterscreen for WRN Inhibitors; shares compounds with WRN helicase inh-1; Potency, µM (highest dose often 57.1 µM), usual class: inhibitors; Recombinant BLM helicase DNA unwinding, red fluorescence; 610 tested, 60% active; further: nearly all actives have a fitted effect of over 60% in size
A number is an active result. Hits are enriched below; roughly 2.4% of the tested compounds scored in any of these assays. The call rests on the fitted dose curve; in most records, active means well fitted curve in the direction sought with a large enough effect; inconclusive means small, poorly fitted or top-dose-only effect, or another doubt; inactive means no such curve, though single readings can be large; an effect the other way counts as inactive or inconclusive.

How did COc1cc(C)c2sc3ccccc3c(=O)c2c1NCCN(C)C do in these assays?
WRN helicase inh-1: 35µM; POLH inh: inconclusive; WRN helicase inh-2: inconclusive; TO DNA binding: 17µM; BLM counter: inconclusive

How did CCOc1cc(C(=O)N/N=C/C2CC=CCC2)cc(OCC)c1OCC (stereo not drawn) do in these assays?
WRN helicase inh-1: inactive; POLH inh: inactive; FEN1 inh: inactive; Pol beta inh: inactive; Pol kappa inh: inactive; POLI inh: inactive

Results for O=C(/C=C/c1cccs1)Nc1scc(-c2ccccc2)c1C(=O)O ?
WRN helicase inh-1: 32µM; POLH inh: 79µM; FEN1 inh: inconclusive; Pol beta inh: inconclusive; Pol kappa inh: inactive; POLI inh: 2.5µM; WRN helicase inh-2: inconclusive; TO DNA binding: inactive; BLM counter: 22µM

How did CC(=O)OCCCNc1cc(Sc2ccc(C)cc2)c2nonc2c1[N+](=O)[O-] do in these assays?
WRN helicase inh-1: 40µM; POLH inh: inactive; FEN1 inh: inactive; Pol beta inh: inactive; Pol kappa inh: inconclusive; POLI inh: inconclusive; WRN helicase inh-2: inactive; TO DNA binding: inactive; BLM counter: inactive

Results for CCOC(=O)C1=C(C)N=c2sc(=Cc3cc(Cl)c(OCC(=O)O)c(Cl)c3)c(=O)n2C1c1cccc(OC)c1 (stereo not drawn) ?
WRN helicase inh-1: 79µM; WRN helicase inh-2: 30µM; TO DNA binding: inactive; BLM counter: inconclusive

What do the screens show for `CCOC(=O)C1=C(CNCc2ccccc2)NC(=O)NC1c1ccc(C)cc1` (stereo not drawn)?
POLH inh: inactive; FEN1 inh: inactive; Pol beta inh: inactive; Pol kappa inh: inactive; POLI inh: inactive

How did CCOC(=O)COc1ccc(CC)cc1C(=O)c1ccn2nc(-c3ccc(Cl)cc3)cc2n1 do in these assays?
POLH inh: inactive; FEN1 inh: inactive; Pol beta inh: inactive; Pol kappa inh: inactive; POLI inh: inactive

What do the screens show for `CCc1ccccc1N(C)C`?
FEN1 inh: inactive; Pol kappa inh: inactive; POLI inh: inactive

Results for Cc1ccc(SCCc2cc[n+](CC(=O)c3ccccc3)cc2)cc1 ?
WRN helicase inh-1: inactive; POLH inh: inactive; FEN1 inh: inactive; Pol beta inh: inactive; Pol kappa inh: inactive; POLI inh: inactive

Results for Cc1ccc(C(=O)n2nc(C)c(S(=O)(=O)N3CCCCCC3)c2C)cc1 ?
POLH inh: inactive; FEN1 inh: inactive; Pol beta inh: inactive; Pol kappa inh: inactive; POLI inh: inactive

What do the screens show for `CN1CCc2nc(SCC(=O)Nc3ccc(OC(F)(F)F)cc3)c(C#N)c(-c3cccs3)c2C1`?
WRN helicase inh-1: inconclusive; POLH inh: inactive; FEN1 inh: inactive; Pol beta inh: inactive; Pol kappa inh: inactive; POLI inh: inactive; WRN helicase inh-2: 19µM; TO DNA binding: 3.4µM; BLM counter: 24µM

Results for CCOC(=O)C1=C(C)N=c2sc(=Cc3ccc(OCC(=O)O)cc3)c(=O)n2C1c1ccc(Cl)cc1 (stereo not drawn) ?
WRN helicase inh-1: inconclusive; WRN helicase inh-2: 7.6µM; TO DNA binding: inactive; BLM counter: 3.4µM

Results for CCN(CC)c1ccc(/C=C/c2nccc3ccccc23)cc1 ?
FEN1 inh: inconclusive; Pol kappa inh: inactive; POLI inh: inactive

How did Nc1[nH]c(=S)[nH]c(=O)c1N do in these assays?
FEN1 inh: inactive; Pol kappa inh: inactive; POLI inh: inactive

What do the screens show for `Cc1cc(=O)oc2cc(Oc3ccc(C(N)=O)cc3[N+](=O)[O-])ccc12`?
WRN helicase inh-1: inconclusive; POLH inh: inactive; FEN1 inh: inactive; Pol beta inh: inactive; Pol kappa inh: inactive; POLI inh: inconclusive; WRN helicase inh-2: inconclusive; TO DNA binding: inactive; BLM counter: inactive

What do the screens show for `CCc1ccc(NC(=O)Cn2c(=O)n(CCCCC(=O)NCCc3ccccc3)c(=O)c3ccccc32)cc1`?
POLH inh: inactive; FEN1 inh: inactive; Pol beta inh: inactive; Pol kappa inh: inactive; POLI inh: inactive

How did CCN1/C(=C/c2ccc3cc(C)ccc3[n+]2C)Sc2ccc3sccc3c21 do in these assays?
WRN helicase inh-1: 89µM; POLH inh: inconclusive; FEN1 inh: inconclusive; Pol beta inh: inactive; Pol kappa inh: inactive; POLI inh: inconclusive; WRN helicase inh-2: 0.34µM; TO DNA binding: 0.22µM; BLM counter: 0.68µM

What do the screens show for `COc1cccc(/C=C2/CCC(CN(C)C)C2=O)c1` (stereo not drawn)?
WRN helicase inh-1: 13µM; POLH inh: inconclusive; FEN1 inh: inactive; Pol kappa inh: inactive; POLI inh: inconclusive; WRN helicase inh-2: inactive; TO DNA binding: inactive; BLM counter: inconclusive

Results for COc1ccc2[nH]c(CCc3nc4c(OC)c(OC)ccc4[nH]3)nc2c1OC ?
FEN1 inh: inactive; Pol kappa inh: inactive; POLI inh: inactive

How did CSc1ccccc1NC(=O)COC(=O)/C=C/c1ccco1 do in these assays?
WRN helicase inh-1: inconclusive; POLH inh: inconclusive; FEN1 inh: inactive; Pol kappa inh: inactive; POLI inh: inconclusive

What do the screens show for `CN(N=O)c1ccc(/C=C/c2ccccc2)cc1`?
FEN1 inh: inactive; Pol kappa inh: inactive; POLI inh: inactive

Bioassay records (PubChem)
